Most compounds without a hit are left out; they make up all but 19% or so of the library.
TDP1 inh: qHTS Assay for Inhibitors of Tyrosyl-DNA Phosphodiesterase (TDP1); Tyrosyl-DNA phosphodiesterase 1 (Homo sapiens), Q9NUW8; recombinant TDP1, AlphaScreen DNA substrate cleavage; Potency, µM (top dose mostly 130 µM), for inactives: top-dose activity change, negative = inhibition, hits mostly inhibitors; 350,000 compounds, 0.28% hits; AID 485290, 2010; note: potency is the fitted concentration of half-maximal effect; % is set by controls: 0 for no effect and ±100 for the full control effect; nearly all actives have a fitted effect of over 40% in size
Target sequence (Q9NUW8 whole entry, looked up): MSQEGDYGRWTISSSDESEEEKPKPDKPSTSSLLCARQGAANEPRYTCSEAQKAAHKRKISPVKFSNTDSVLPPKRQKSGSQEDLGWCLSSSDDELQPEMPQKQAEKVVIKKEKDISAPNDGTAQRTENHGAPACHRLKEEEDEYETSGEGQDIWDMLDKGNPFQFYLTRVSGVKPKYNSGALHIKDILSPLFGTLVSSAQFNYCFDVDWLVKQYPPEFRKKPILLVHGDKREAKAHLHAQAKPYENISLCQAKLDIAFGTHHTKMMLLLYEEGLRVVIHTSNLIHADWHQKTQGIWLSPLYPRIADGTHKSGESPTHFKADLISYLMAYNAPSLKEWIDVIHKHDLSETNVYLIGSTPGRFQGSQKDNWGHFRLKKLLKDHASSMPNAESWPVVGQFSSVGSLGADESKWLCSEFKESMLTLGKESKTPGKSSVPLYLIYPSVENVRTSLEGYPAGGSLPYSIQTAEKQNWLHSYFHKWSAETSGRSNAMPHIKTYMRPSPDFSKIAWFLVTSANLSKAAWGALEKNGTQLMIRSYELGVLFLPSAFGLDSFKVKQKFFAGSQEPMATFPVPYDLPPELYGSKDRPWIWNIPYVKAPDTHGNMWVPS
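Signal: AlphaScreen proximity between streptavidin donor and anti-FITC acceptor beads on intact substrate. Reaction: Tdp1 1 nM, substrate 15 nM final, 5 min RT after 15 min compound preincubation.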
HepG2 tox-1: qHTS for Inhibitors of TGF-b: Cytotox Counterscreen; HepG2 CAGA-GFP viability, ATP luminescence, 18 h; Potency, µM (doses to about 46.1 µM), inactives show at the highest dose activity change, negative = cytotoxicity, hits mostly cytotoxic; 410,000 compounds, 0.76% hits; note: potency is the fitted concentration of half-maximal effect
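HepG2 CAGA-GFP cells (1000/well, DMEM with 1% FBS) received compound, then TGF-beta at 500 pg/mL final, and were incubated 18 hours at 37 degrees C. Viability was read by CellTiter-Glo luminescence. Media-only wells were set as complete cell-killing and DMSO as no toxicity.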
TGFb inhibitor: qHTS for Inhibitors of TGF-b; HepG2 CAGA-GFP TGF-b/SMAD3 reporter, GFP fluorescence, 18 h; TGF-beta stimulated, 500 pg/mL final; Potency, µM (doses to about 46.1 µM), for the others: at the top dose activity, negative = inhibition, usual class: inhibitors; 410,000 compounds, 1.2% hits; AID 588855, 2011; note: potency is the fitted concentration of half-maximal effect; % is set by controls: 0 for no effect and ±100 for the full control effect; nearly all actives have a fitted effect of over 65% in size
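Inhibition was scored as loss of TGF-beta-induced (500 pg/mL final, 18 hours, 37 degrees C) GFP in HEPG2 cells carrying a CAGA-GFP reporter, in DMEM with 1% FBS. Well GFP was summed per cell; Activity was normalised to unstimulated and stimulated DMSO wells, then concentration-response fitting.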
TDP1 cell noCPT: qHTS for Inhibitors of human tyrosyl-DNA phosphodiesterase 1 (TDP1): qHTS in cells in absence of CPT; DT40 Tdp1-/- hTDP1 cells, no CPT, ATP luminescence, 48 h; Potency, µM (top dose mostly 46.2 µM), for inactives: at the top dose activity change, negative = growth inhibition, actives largely listed as inhibitors; 420,000 compounds, 15% hits; AID 686978, 2013; note: potency is the fitted concentration of half-maximal effect; % is set by controls: 0 for no effect and ±100 for the full control effect; nearly all actives have a fitted effect of over 55% in size
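A cellular qHTS used chicken DT40 cells lacking endogenous Tdp1 but carrying stably transfected human TDP1. Compounds were applied without camptothecin, and cell growth kinetics were judged by ATP-dependent luminescence after ≥48 hr.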
IL1B secr inh: qHTS for Inhibitors of Inflammasome Signaling: IL-1-beta AlphaLISA Primary Screen; activity change, % at 57.5 µM; AID 743279, 2014; THP-1 LPS/ATP IL-1B secretion, AlphaLISA, 16 h; stronger effect = lower value; 360,000 compounds, 4.7% hits; in the data active = activity change below about -50%; inconclusive = mostly about -30% to -49%; note: % is set by controls: 0 for no effect and ±100 for the full control effect
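Secreted IL-1B measured by AlphaLISA bead assay after 16 h compound exposure of THP-1 cells; compounds (final up to 57.5 uM) added 1 h before LPS (250 ng/mL) and ATP (1.25 mM) stimulation; lower signal means less secretion.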
TDP1 cell CPT: qHTS for Inhibitors of human tyrosyl-DNA phosphodiesterase 1 (TDP1): qHTS in cells in presence of CPT | Potency, µM (top dose mostly 46.2 µM), for the others: at the top dose activity change, negative = growth inhibition, most hits filed as inhibitors | 420,000 compounds, 12% hits | chicken DT40 Tdp1-/-;hTDP1 cells + 20 nM CPT, ATP luminescence, 48 h | AID 686979, 2013; note: potency is the fitted concentration of half-maximal effect; % is set by controls: 0 for no effect and ±100 for the full control effect; nearly all actives have a fitted effect of over 55% in size
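Chicken DT40 Tdp1-/- cells stably complemented with human TDP1 were seeded at 400 cells/well in medium containing 20 nM camptothecin, exposed to pin-transferred compounds, and grown at 37 °C for at least 48 hr. Viability was read as ATP luminescence.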
TGFb confirm: qHTS for Inhibitors of TGF-b: Confirmation of Cherry Picks; shares compounds with TGFb inhibitor; HepG2 CAGA-GFP TGF-b reporter, GFP fluorescence, 18 h; cells stimulated with TGF-beta, 500 pg/mL; Potency, µM (top dose mostly 46.1 µM), for the others: at the top dose activity, negative = inhibition, actives largely listed as inhibitors; 1,600 compounds, 63% hits; AID 720534, 2013; note: potency is the fitted concentration of half-maximal effect; % is set by controls: 0 for no effect and ±100 for the full control effect; nearly all actives have a fitted effect of over 65% in size
HepG2 tox-2: qHTS for Inhibitors of TGF-b: Cytotox Counterscreen for Cherry Picks; Potency, µM (doses to about 46.1 µM), inactives show top-dose activity, negative = cytotoxicity, actives largely listed as inhibitors; shares compounds with TGFb inhibitor; 1,600 compounds, 27% hits; AID 720535, 2013; HepG2 CAGA-GFP viability, ATP luminescence, 18 h; cells stimulated with TGF-beta, 500 pg/mL; note: potency is the fitted concentration of half-maximal effect; % is set by controls: 0 for no effect and ±100 for the full control effect; nearly all actives have a fitted effect of over 70% in size
CCL64 TGFb inh: qHTS for Inhibitors of TGF-b: CCL64 Cells Orthogonal Assay for Cherry Picks. 1,600 compounds, 41% hits. CCL64 CAGA-GFP reporter, TGF-b stimulated, GFP fluorescence, 18 h. shares compounds with TGFb inhibitor. Potency, µM (doses to about 46.1 µM), for inactives: top-dose activity, negative = inhibition, hits mostly inhibitors; note: potency is the fitted concentration of half-maximal effect; nearly all actives have a fitted effect of over 65% in size
COP TGFb inh: qHTS for Inhibitors of TGF-b: Hit Validation in HepG2 Cells using COP promoter. shares compounds with TGFb inhibitor. HepG2 COP-GFP TGF-b reporter, GFP fluorescence, 18 h; cells stimulated by added recombinant TGF-beta. Potency, µM (titrated, usually from 46.1 µM), without a hit: top-dose activity, negative = inhibition, usual class: inhibitors. 1,600 compounds, 3% hits; note: potency is the fitted concentration of half-maximal effect; nearly all actives have a fitted effect of over 70% in size
An asterisk follows results filed as active; ? = inconclusive; . = no result given; [ ] = dose if it differs, or a comment. Unless noted, calls come from the whole dose curve; as a rule, active = well fitted curve in the direction sought with a large enough effect; inconclusive = small, poorly fitted or top-dose-only effect, or another doubt; inactive = no such curve, though single readings can be large; an effect the other way counts as inactive or inconclusive.

SMILES	TDP1 inh	HepG2 tox-1	TGFb inhibitor	TDP1 cell noCPT	IL1B secr inh	TDP1 cell CPT	TGFb confirm	HepG2 tox-2	CCL64 TGFb inh	COP TGFb inh
CCCCN(C(=O)C(C)Oc1ccc(Br)cc1)c1c(N)n(CC(C)C)c(=O)[nH]c1=O (centres undefined)	0.0%	-10.9%	0.0%	0.8%	39.6	0.3%	.	.	.	.
CCOC(=O)N/N=C1/C[C@@H](O)[C@@H](O)[C@@H]2[C@@H]3C(=O)N(CC)C(=O)[C@H]3CC[C@@H]12	6.9%[21 µM]	.	.	.	.	.	.	.	.	.
CCN(C[C@H]1N[C@@](Cc2ccccc2)(C(=O)OC)[C@H]2C(=O)N(Cc3ccccc3)C(=O)[C@@H]12)C(=O)Nc1ccc(Cl)cc1	0.7%	-17.3%	12.6µM*	18.4µM*	-13.5	?	7.31µM*	-28.4%	11.6µM*	25.4%
CCOc1ccc(CCN2C(=S)N([C@@H](CC(C)C)CN3CCCC3CN3C(=S)NC[C@@H]3Cc3ccc(O)cc3)C[C@@H]2CC(C)C)cc1 (some centres undefined)	.	-3.8%	4.47µM*	16.4µM*	?	?	11.6µM*	-16.8%	?	3.4%
Cc1ccc(-c2nnc(N3CCN(C(=O)CN4C(=O)c5ccccc5C4=O)CC3)c3ccccc23)cc1	.	-12.5%	0.6%	?	-11.9	?	.	.	.	.
O=C(CNC(=S)N(Cc1ccccc1)Cc1ccccc1F)NCc1ccc(Cl)cc1	1.3%	0.1%	12.6µM*	?	-82.7*	?	13µM*	?	?	17.4%
Cc1ccc(-n2nnnc2SCC(=O)NCC2(N3CCOCC3)CCCCC2)cc1	8.1%	-7.0%	14.0%	?	3.8	?	.	.	.	.
Cc1nc2cnc(N3CCNCC3)nc2n(CCC#N)c1=O	.	.	.	8.7%	.	1.2%	.	.	.	.
CCOc1ccccc1Nc1sc(C(=O)c2ccccc2)c(N)c1C(=O)NCCc1ccccc1	7.4%	-3.3%	-3.9%	?	.	?	.	.	.	.
CCOc1ccc(S(=O)(=O)N2CCN(CC(O)COc3cccc([N+](=O)[O-])c3)CC2)cc1 (centres undefined)	.	-28.1%	?	23.1µM*	?	14.6µM*	?	-13.1%	?	18.5%
COC(=O)C1CCC(=O)N1C(c1ccc(OC)cc1)c1cc(OC)c(OC)c(OC)c1 (centres undefined)	.	2.2%	2µM*	1.3µM*	26.3	1.46µM*	?	-2.1%	5.8µM*	?
CCOC(=O)C1CCCN(C(=O)Cc2ccc(C)cc2)C1 (centres undefined)	5.3%	4.2%	10µM*	18.4µM*	6.3	?	-7.2%	-2.0%	23.9%	-9.8%
Fc1ccc(-c2cn3cc(Cc4ccc(Cl)cc4)sc3n2)cc1	-4.2%	-3.6%	?	-23.3%	.	-8.1%	.	.	.	.
N#CC(=C1N=c2ccccc2=N1)c1c(O)[nH]c2ccccc12	6.8%	.	.	.	.	.	.	.	.	.
CCOc1ccc(N/C(N)=N/c2nc(C)cc(C)n2)cc1	1.6%	-27.6%	?	25.9µM*	-3.1	20.6µM*	-28.2%	-26.1%	?	7.7%
COc1ccccc1-n1cc([C@@H]2C[C@H]3CN(c4ccccc4)C(=O)[C@]34CCCN24)cn1	5.6%	0.0%	5.01µM*	2.7%	-78.4*	-6.9%	0.731µM*	?	5.17µM*	26.7%
CCN(CC)CCN(C(=O)CCOc1ccccc1)c1nc2ccc(F)cc2s1	5.8%	-14.2%	-9.4%	?	-9.6	?	.	.	.	.
COC(=O)NCC(c1ccc2c(c1)OCO2)N1CCN(c2ccccc2)CC1 (centres undefined)	3.1%	-5.3%	-1.1%	-24.9%	13.6	?	.	.	.	.
COc1ccc(CNC(=O)[C@@H]2CCCN2C(=O)[C@@H]2Cc3ccccc3CN2C(=O)OC(C)(C)C)cc1	3.9%	-6.9%	11.2µM*	?	-2.7	-29.0%	13µM*	-16.9%	11.8%	-6.2%
COc1ccccc1Cc1nc2ccccc2nc1SCC(=O)Nc1cc(Cl)ccc1OC	5.4%	4.5%	-2.4%	?	.	?	.	.	.	.
COc1ccc(CCNC(=O)C(NS(=O)(=O)c2cccc3nsnc23)C(C)C)cc1OC (centres undefined)	2.2%	1.8%	0.8%	4.9%	9.5	-12.2%	.	.	.	.
C=CCC(=O)N1CCCC(CCC(=O)NCc2ccccc2F)C1 (centres undefined)	9.0%	-25.8%	?	-22.5%	-9.2	2.0%	.	.	.	.
N#Cc1nc(Nc2ccc(C(F)(F)F)cc2)nc(NC2CCCC2)n1	-0.3%	.	.	.	.	.	.	.	.	.
O=[N+]([O-])c1cccnc1N1CCCCC1	4.0%	-22.5%	?	4.9%	8.1	-1.6%	.	.	.	.
COc1cc(/C=N/Nc2ccc([N+](=O)[O-])cn2)cc(OC)c1O	.	-4.0%	-8.0%	?	78.9	0.5%	.	.	.	.

From PubChem BioAssay
